High-throughput results: PubChem BioAssay, National Center for Advancing Translational Sciences (NCATS)
A selection: hits, their analogues and other compounds. The true share with any hit is near 4.4%.
D1 ag: agonists of human D1 dopamine receptor; P21728; HEK293 T-REx D1 cells, calcium flux, agonist mode; activation, % at 2 µM; actives 1% (n = 360,000); AID 504660
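Tetracycline-induced HEK293 TREx D1 cells, force-coupled to calcium signalling, were dye-loaded with a no-wash calcium kit. Compound was pin-added after a 10 s baseline. Fluorescence was read kinetically at 1 cycle/s for 180 s, with calcium rises flagged as agonism.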
USP1-UAF1 inh: USP1/UAF1 (human) deubiquitinase inhibition. O94782. recombinant USP1/UAF1, Ub-Rhodamine cleavage fluorescence. Potency, µM (top dose mostly 57.1 µM), hits mostly inhibitors. actives 0.23% (n = 390,000); active means well fitted inhibition curve with a large enough effect; inconclusive means small, poorly fitted or top-dose-only effect; inactive means no such curve, though single readings can be large or run the other way; further: nearly all actives have a fitted effect of over 60% in size
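USP1/UAF1 complex (1 nM) preincubated 15 min at room temperature with compound, then Ub-Rho substrate (150 nM final) added. Kinetic fluorescence at 480/540 nm over 6 reads at 60 s intervals; 50 mM HEPES pH 7.8, 0.5 mM EDTA, 0.1 mg/ml BSA, 1 mM TCEP, 0.01% Tween-20.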
D1 PAM: human D1 dopamine receptor positive modulation; P21728; HEK293 TREx D1 cells, calcium flux, dopamine EC20 potentiation; potentiation, % at 10 µM; actives 0.036% (n = 360,000); AID 504651; in the data active means potentiation above about 30%
TRHR ag: TRH receptor (human) agonism | activation, % at 2 µM | TRHR cells, calcium flux fluo-8, FDSS agonist mode | actives 0.18% (n = 360,000) | P34981
Target sequence (P34981 whole entry, looked up): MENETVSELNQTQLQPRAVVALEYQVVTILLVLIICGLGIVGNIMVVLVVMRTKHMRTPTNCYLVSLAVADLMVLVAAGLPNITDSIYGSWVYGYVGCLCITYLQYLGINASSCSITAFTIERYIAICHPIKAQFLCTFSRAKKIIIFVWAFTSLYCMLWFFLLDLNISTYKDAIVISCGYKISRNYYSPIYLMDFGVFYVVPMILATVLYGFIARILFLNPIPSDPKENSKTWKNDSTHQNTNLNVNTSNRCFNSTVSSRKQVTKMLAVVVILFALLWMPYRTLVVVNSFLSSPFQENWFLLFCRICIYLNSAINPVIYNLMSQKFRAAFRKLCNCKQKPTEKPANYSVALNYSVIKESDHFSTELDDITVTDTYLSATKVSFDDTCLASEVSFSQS
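Steps: seed TRHR cells overnight; add fluo-8 no-wash Ca dye, RT 30 min–1.5 h; record 10 s baseline; pin-transfer compounds; monitor fluorescence 1 cycle/s for the agonist window. Calcium increases flag candidate agonists.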
D1 antag: human D1 dopamine receptor antagonism | P21728 | HEK293 TREx D1 cells, calcium flux, dopamine EC80; stronger effect = lower value | activity change, negative = inhibition, % at 10 µM | actives 3.2% (n = 360,000) | AID 504652; in the data active means activity change below about -30%
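Allosteric or orthosteric antagonism assessed as attenuation of the calcium response to EC80 dopamine, added 180 s after compound, in induced HEK293 Trex D1 cells loaded with no-wash calcium dye.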
TRHR PAM: TRH receptor (human) allosteric enhancement; TRHR cells, fluo-8 calcium fluorescence, EC20 TRH enhancement; actives 0.66% (n = 360,000); enhancement, % at 2 µM; AID 493056; P34981; in the data active means enhancement above about 30%
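TRHR-expressing cells loaded with fluo-8 calcium dye were read kinetically (ex 480/em 530) during compound addition, then stimulated with an EC20 of TRH (10 nM final). Enhancement of the Gq-mediated intracellular calcium response was scored.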
Of the large screens only hits and unclear results are named; the others gave an inactive call; ! = a repeat was not active. Unless noted, no stated cut-off is given here; in the data, active means activation above about 30%; inactive means the rest.

O=C1C(Cl)=C(Nc2ccc3cn[nH]c3c2)C(=O)c2ccccc21	USP1-UAF1 inh 15.8µM, D1 antag -74.5
Cc1ccc(CN2CCNC(=O)C2CC(=O)N(C)C2CCOCC2)cc1 (configuration not stated)	D1 antag -33
Cc1ccc(CS(=O)(=O)CCC(=O)NCc2ccccc2Cl)cc1	D1 ag 43
CCOc1cc(/C=N/n2c(COc3ccccc3)n[nH]c2=S)ccc1O	D1 ag 102
CSc1nnc2c3ccccc3n(CCc3ccccc3)c2n1	none
O=C(CCc1nc2ccccc2c(=O)[nH]1)Nc1ccc(N2CCCCC2)cc1	none
COc1ccc(CCNc2nc(C)nc3c2oc2ccccc23)cc1OC	none
Nc1c(-c2nc(-c3cccs3)no2)nnn1-c1ccc(Cl)cc1	none
COc1cccc2c1OCC(CN1CCN(CCC(C)C)C(CCO)C1)=C2 (configuration not stated)	D1 antag -30.5
Cc1cc(C)cc(NC(=O)Cc2csc(COc3cccc(C)c3)n2)c1	TRHR PAM 38
Fc1ccc(-c2cc(-c3nc(-c4ccccc4)no3)[nH]n2)cc1	none
CCOC(=O)c1cc(-c2ccccc2)n(-c2cccc(C(=O)NC(C)CC)c2)c1C (configuration not stated)	none
CN(C)C(=O)C(CCN1CCC(O)(c2ccc(Cl)cc2)CC1)(c1ccccc1)c1ccccc1	D1 ag 40
O=C(NCCN1CCCCC1)Nc1ccc(F)cc1F	TRHR PAM 36.9
COCCCNC(=O)NC(CCC(C)C)c1c(-n2cccc2)sc2c1CCN(C)C2 (configuration not stated)	none
Cc1ccc2c(c1)c(=O)c1ccccc1n2CCCC(=O)Nc1ccc(C)c(C)c1	none
O=S(=O)(c1ccccc1)N1CCN(c2ccnc3cc(Cl)ccc23)CC1	D1 antag -41
COc1ccc2oc(=O)c(-c3csc(/C(C#N)=C/c4ccc(F)cc4)n3)cc2c1	D1 antag -31
CCc1cc(=O)oc2c(C)c(OCC(=O)NCC3CCC(C(=O)O)CC3)ccc12 (configuration not stated)	D1 antag -65.6
Fc1ccc(NCc2nnc(SCc3ccccc3)o2)cc1	none
Cc1[nH]n(-c2ccccc2)c(=O)c1N=Nc1cccc(Cl)c1	none
Cn1c(-c2ccc(Cl)nc2)nc2cc(Cl)ccc21	D1 antag -33
CC(=O)Oc1ccc(-c2cccc(C(=O)OCC(=O)N(C)c3ccccc3)c2)cc1	D1 antag -84.1
Cc1ccc(CNC(=O)CN(c2cccc([N+](=O)[O-])c2)S(=O)(=O)c2ccccc2)cc1	none
Cc1cccn2c(=O)c(C(=O)N3CCN(c4ccccc4)CC3)cnc12	none
CC1CCCC(NC(=O)CN2CCN(S(=O)(=O)c3cccs3)CC2)C1C (configuration not stated)	D1 antag -42
CCN(CC)CCCNC(=O)CSc1nc2nc(C)c(Cc3ccccc3C)c(C)n2n1	none
Cc1cc(OCC(=O)Nc2ccc(C(=O)OC3CCCCC3)cc2)ccc1Cl	none
COC(=O)c1ccccc1NC(=O)c1ccc(-c2nc(COc3ccccc3)c(C)o2)cc1	none
N#CNC(N)=Nc1cccc(Cl)c1	none
CCN1C(=O)C(=O)N(CC(=O)c2[nH]c(C)c(C(C)=O)c2C)C1=O	none
CC(=O)c1cccc(NC(=O)C(C)n2c(=O)cc(-c3ccccc3)c3c(C)nn(C)c32)c1 (configuration not stated)	none
CC(C)(C)NC(=O)Cn1nnc(-c2ccc(OCc3c(F)cccc3Cl)cc2)n1	D1 antag -32
COc1ccc(/C=C2/SC(c3ccc(C)cc3)=NC2=O)cc1OC	USP1-UAF1 inh inconclusive
Cc1ccc(SCc2nc(-c3ccc(C(=O)NCC(C)c4ccccc4)cc3)oc2C)cc1 (configuration not stated)	D1 ag 30
Cn1c(-c2ccc(=O)[nH]c2)nc2ccccc21	none
COc1ccc(/C=N/NC(=O)c2cccnc2)cc1CN1CCOCC1	none
COc1ccccc1CNC(=O)c1cc2sccc2n1Cc1ccc(F)cc1	none
CCOC(=O)CSc1nc2ccccc2n1CC(=O)NC(C)(C)C	TRHR PAM 30.4
COC(=O)c1sccc1S(=O)(=O)N(CC(=O)Nc1cc(C)cc(C)c1)c1ccc(Cl)cc1	none
O=C(CCCN1C(=O)/C(=C/c2ccccc2)SC1=S)NCCCn1ccnc1	D1 antag -30
COc1ccc(Cn2c(=O)c3cccnc3n(CC(=O)Nc3ccc(C)c(F)c3)c2=O)cc1	none
Cc1cc2c(s1)c1cnn(Cc3cccc(C(F)(F)F)c3F)c(=O)c1n2C	none (no result: USP1-UAF1 inh)
CC1(c2cccc(Br)c2)NC(=O)N(CC(=O)Nc2ccc(F)cc2)C1=O (configuration not stated)	D1 antag -31
O=S(=O)(c1ccc(SCCOc2ccccc2Cl)nc1)N1CCCC1	D1 ag 38 (no result: D1 PAM)
COc1cc(/C=C/c2sc3ccccc3[n+]2CCCS(=O)(=O)[O-])ccc1O	USP1-UAF1 inh 25.1µM
Cc1cc(=O)oc2cc(OC(C)C(=O)Nc3nccs3)ccc12 (configuration not stated)	D1 antag -37
CCn1c(C(=O)NCc2ccccc2Br)cc2oc3ccccc3c21	none
COc1cc(Cl)c(C)cc1NS(=O)(=O)c1c(C)nc2sccn2c1=O	D1 antag -44
CC(=O)c1cccc(CN(C)CC2CCCN(CCc3ccccc3C)C2)c1 (configuration not stated)	D1 antag -65.6
Cc1ccc(C)c(NC(=S)NCc2ccccc2)c1	D1 antag -36.3
CC(C)Cn1c(-c2ccc(S(=O)(=O)N3CCCC3)cc2)csc1=Nc1ccccc1	none
COc1ccc(NC(=O)Nc2cccc(C(F)(F)F)c2)cn1	D1 antag -30.3
CCC(C(=O)NC(C)c1ccccc1)C(=O)NC(C)c1ccccc1 (configuration not stated)	none
Cc1ccc(C)c(NC(=O)N2CCc3cc(S(=O)(=O)N4CCC(C)CC4)ccc32)c1	none
O=S(=O)(NCCNc1nccc(C(F)(F)F)n1)c1ccccc1	none
Oc1c(C=C2N=c3ccccc3=N2)sc(=S)n1-c1ccccc1	none
COc1ccc(/C(C)=N/NC(=O)c2nnn(-c3nonc3N)c2-c2ccccc2)cc1	D1 ag 50
CC1CC(N(C(=O)c2ccco2)c2ccccc2)c2ccccc2N1C(=O)c1ccco1 (configuration not stated)	none
COC(=O)c1cccc(CN2C(=O)SC(Nc3ccc(Br)cc3)C2=O)c1 (configuration not stated)	none
Cc1ccc(-n2c(Cc3ccccc3)nnc2SCc2nc(-c3cccs3)no2)cc1C	none
CCCn1cc(S(=O)(=O)c2ccc(C)cc2)c(=O)c2cc(F)c(N3CCCC3)cc21	none
COc1ccc(-n2nc(C(=O)NCCc3ccc(OC)c(OC)c3)c3c4ccccc4n(C)c3c2=O)cc1Cl	none
CCc1nn(CC(=O)NCCCN2CCOCC2)c(=O)c2cc3cc(F)ccc3n12	D1 antag -73.7
N#C/C(=C\c1ccccc1)c1nc(-c2cc3c(ccc4ccccc43)oc2=O)cs1	none
